CYP2C19 activ – increases human CYP2C19 enzyme activity; 96,000 tested, under 10 active; AID 1025; recombinant CYP2C19, luciferin-H EGE luminescence; hits give high values; 0 = fully inhibited enzyme, 1 = untreated enzyme; activation factor at 5 µM; P33261;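 active = activation factor of at least 2 at 5 µM in the primary screen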;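 also: 0 = wells with 2.5 mM tranylcypromine and 1 = vehicle-only wells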
CYP2C9 inhib – blocks human cytochrome P450 2C9; inhibition, % at 5 µM; P11712; CYP2C9 Supersomes, luciferin-H conversion, luminescence; AID 777; hit rate 20% among 96,000;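 active = blocking of liver enzyme CYP2C9 beyond about 50% at 5 µM, limit read from the data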
Target sequence (P11712 whole entry, looked up): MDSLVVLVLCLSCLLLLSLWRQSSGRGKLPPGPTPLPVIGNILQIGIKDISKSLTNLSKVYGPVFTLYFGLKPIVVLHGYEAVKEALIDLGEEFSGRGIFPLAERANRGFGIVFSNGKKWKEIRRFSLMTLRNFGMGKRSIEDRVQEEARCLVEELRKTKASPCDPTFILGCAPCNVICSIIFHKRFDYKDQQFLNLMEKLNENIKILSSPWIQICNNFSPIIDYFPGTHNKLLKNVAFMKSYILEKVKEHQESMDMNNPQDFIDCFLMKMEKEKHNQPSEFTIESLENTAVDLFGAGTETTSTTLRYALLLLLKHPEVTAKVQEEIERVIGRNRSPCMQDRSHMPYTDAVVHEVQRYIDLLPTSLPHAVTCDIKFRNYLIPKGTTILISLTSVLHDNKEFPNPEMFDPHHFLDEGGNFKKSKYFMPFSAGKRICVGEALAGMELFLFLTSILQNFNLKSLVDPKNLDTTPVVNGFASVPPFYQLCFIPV
CYP2C9 act – CYP2C9 (human) activation | P11712 | AID 1024 | activation factor at 5 µM | recombinant CYP2C9, luciferin-H conversion, luminescence; hits give high values; factor 1 = untreated enzyme, 0 = blocked | hit rate 1.4% among 96,000;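 active = activation factor of 2 or more for CYP2C9 at a 5 µM dose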;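 also: 0 = sulfaphenazole-blocked wells and 1 = vehicle-only wells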
CYP2C19 inh – human CYP2C19 inhibition; P33261; CYP2C19 Supersomes, luciferin-H EGE luminescence, 30 min; inhibition, % at 5 µM; hit rate 21% among 96,000; AID 778;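 active = CYP2C19 inhibition above a set limit at 5 µM in the primary screen, cut at about 50% in these data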;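 also: plate controls were negative control wells for no effect and 2.5 mM tranylcypromine positive control for full effect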
Measles CPE – protection of cells from measles virus. hit rate 1.5% among 140,000. Measles virus-infected cells, CPE protection, absorbance. protection (pct of control), % at 4 µM; in the data active = protection mostly above about 24%, no sharp cut-off; inactive = mostly below about 26%
The depositor's hits bear a star. This is a sample that favours compounds with a hit; in the whole collection about 22% have one here.

O=C(NCCCNCc1ccccc1)c1ccncc1 was read as CYP2C19 activ 0.9, CYP2C9 inhib -3, CYP2C9 act 1, CYP2C19 inh 10 and Measles CPE 40*.
Screening CCCCn1nc2cc(C(=O)NCc3ccc4c(c3)OCO4)ccc2c1OCC returned CYP2C19 activ 0.4, CYP2C9 inhib 66*, CYP2C9 act 0.3, CYP2C19 inh 59* and Measles CPE 23.
`O=C(NCc1ccncc1)C(=O)NCC(c1ccco1)N1CCN(c2ccc(F)cc2)CC1` (stereo unspecified) gave Measles CPE 20.
For COc1ccc2[nH]cc(C(=O)CN3CCCCC3C)c2c1 (stereo unspecified) the results were CYP2C19 activ 0.8, CYP2C9 inhib 18, CYP2C9 act 0.8, CYP2C19 inh 23 and Measles CPE 10.
For CNc1ccc(/C=C/C(=O)c2cccc3ccccc23)cc1[N+](=O)[O-] the results were Measles CPE 5.
For COc1ccc2c(c1)C1(Nc3ccccc3C(=O)N1c1ccccc1)C(=O)N2 (stereo unspecified) the results were CYP2C19 activ 0.7, CYP2C9 inhib 87*, CYP2C9 act 0.1, CYP2C19 inh 27 and Measles CPE 24.
Screening COc1ccccc1NC(=O)Cc1coc2cc(C)ccc12 returned CYP2C19 activ 0.4, CYP2C9 inhib 42, CYP2C9 act 0.6, CYP2C19 inh 64* and Measles CPE 19.
Screening NS(=O)(=O)c1ccc(NC(=S)Nc2ccc(F)c(F)c2)cc1 returned Measles CPE 18.
COc1ccc2cc(/C=N/NC(=O)c3ccc(CN(c4ccc(C)c(C)c4)S(C)(=O)=O)cc3)c(Cl)nc2c1 was read as Measles CPE 10.
For CN1CCN(C(=O)c2ccccc2NC(=O)C(C)(C)C)CC1 the results were Measles CPE 9.
`CC(CCc1ccccc1)NC(=O)c1ccncc1` (stereo unspecified) gave CYP2C19 activ 0, CYP2C9 inhib 94*, CYP2C9 act 0.1, CYP2C19 inh 100* and Measles CPE 17.
`O=C1c2ccccc2C(=O)N1CCc1csc(-c2ccc(F)cc2)n1` gave CYP2C19 activ 0, CYP2C9 inhib 1, CYP2C9 act 1, CYP2C19 inh 100* and Measles CPE 25.
Screening CC(C)(C)OC(=O)N1CC(O)CC1C(=O)OCC(=O)c1ccc(Cl)cc1 (stereo unspecified) returned CYP2C19 activ 0.5, CYP2C9 inhib 22, CYP2C9 act 0.8, CYP2C19 inh 55* and Measles CPE 17.
Screening Cc1nc2[nH]c(=O)c3c(n2n1)NC1=C(C(=O)CC(C)(C)C1)C3c1ccccc1 (stereo unspecified) returned CYP2C19 activ 1, CYP2C9 inhib 67*, CYP2C9 act 0.3, CYP2C19 inh 0 and Measles CPE 10.
O=C1CCc2cc(S(=O)(=O)N3CCCC3C(=O)N3CCN(c4ccccc4F)CC3)ccc2N1 (stereo unspecified) was read as CYP2C19 activ 0.8, CYP2C9 inhib 46, CYP2C9 act 0.5, CYP2C19 inh 22 and Measles CPE 6.
Screening O=C(CSc1nc(-c2ccco2)cc(C(F)(F)F)n1)NC1CCCC1 returned CYP2C19 activ 0.2, CYP2C9 inhib 94*, CYP2C9 act 0.1, CYP2C19 inh 82* and Measles CPE 6.
`CS(=O)(=O)Nc1nnc(SCC(=O)N(c2ccccc2)c2ccccc2)s1` gave Measles CPE 19.
For O=C(CN1CCc2ccccc2C1)c1cccs1 the results were CYP2C19 activ 0.1, CYP2C9 inhib 24, CYP2C9 act 0.8, CYP2C19 inh 92* and Measles CPE 5.
Screening Cc1ccccc1N(CC(=O)NC1CCCC1)C(=O)CS(=O)CC(=O)Nc1ccc2c(c1)OCO2 (stereo unspecified) returned CYP2C19 activ 0.8, CYP2C9 inhib 90*, CYP2C9 act 0.1, CYP2C19 inh 22 and Measles CPE 8.
CCC(C)NC(=S)N(CCc1ccccc1)Cc1cc2cc(OC)c(OC)cc2[nH]c1=O (stereo unspecified) was read as Measles CPE 16.
O=C(CSc1nc2ccccc2c(=O)[nH]1)NCc1ccc(Cl)cc1 was read as CYP2C19 activ 0.8, CYP2C9 inhib 51*, CYP2C9 act 0.5, CYP2C19 inh 18 and Measles CPE 6.
For COc1ccc(S(=O)(=O)Nc2ccccc2C)cc1 the results were CYP2C19 activ 0, CYP2C9 inhib 51*, CYP2C9 act 0.5, CYP2C19 inh 100* and Measles CPE 4.
`c1ccc2nc3c(cc2c1)CCCCCC3` gave CYP2C19 activ 0.3, CYP2C9 inhib 44, CYP2C9 act 0.6, CYP2C19 inh 66* and Measles CPE 0.
C/C(N)=C(/C#N)C(=O)CSc1nnc(Nc2cccc(C)c2)s1 was read as Measles CPE 15.
Screening Cc1cccc(NC(=O)CCN2C(=O)C3C4C=CC(C4)C3C2=O)c1 (stereo unspecified) returned CYP2C19 activ 0.1, CYP2C9 inhib 26, CYP2C9 act 0.7, CYP2C19 inh 85* and Measles CPE 5.
Screening COc1ccc(NC(=O)c2nc[nH]c2C(=O)Nc2ccccc2C)cc1 returned CYP2C19 activ 0.9, CYP2C9 inhib 40, CYP2C9 act 0.6, CYP2C19 inh 12 and Measles CPE 0.
For O=C(CCC(=O)OCCCC(F)(F)C(F)(F)F)Nc1ccc(Cl)cc1Cl the results were CYP2C19 activ 0.3, CYP2C9 inhib 40, CYP2C9 act 0.6, CYP2C19 inh 70* and Measles CPE 7.
Screening COc1cc(C2C3=C(CC(C)(C)CC3=O)OC(N)=C2[N+](=O)[O-])ccc1O (stereo unspecified) returned Measles CPE 15.
Screening CSCCC(NC(=O)c1cccc(S(=O)(=O)N2CCOCC2)c1)C(=O)Nc1cccc(C)c1 (stereo unspecified) returned Measles CPE 13.
Cc1onc(-c2ccccc2)c1C(=O)Nc1nc(-c2ccc(F)c(F)c2)cs1 was read as CYP2C19 activ 0.2, CYP2C9 inhib 68*, CYP2C9 act 0.3, CYP2C19 inh 79* and Measles CPE 5.
`O=C(NNC(=S)Nc1ccc(Cl)cc1Cl)c1ccncc1` gave Measles CPE 4.
`COC(=O)c1c(NC(=O)CSc2nnnn2C)sc(C)c1C` gave CYP2C19 activ 0.3, CYP2C9 inhib 66*, CYP2C9 act 0.3, CYP2C19 inh 65* and Measles CPE 7.
O=c1cc(CN2CCN(S(=O)(=O)c3ccc4c(c3)OCCO4)CC2)c2ccc(O)cc2o1 was read as CYP2C19 activ 1.1, CYP2C9 inhib 66*, CYP2C9 act 0.3, CYP2C19 inh -10 and Measles CPE 4.
For COc1ccc(S(=O)(=O)Nc2nnc(C)s2)cc1 the results were CYP2C19 activ 0.9, CYP2C9 inhib 48, CYP2C9 act 0.5, CYP2C19 inh 12 and Measles CPE 11.
Screening COCCn1c(SCc2ccc(C(=O)OC)o2)nnc1-c1c[nH]c2ccccc12 returned CYP2C19 activ 0.3, CYP2C9 inhib 68*, CYP2C9 act 0.3, CYP2C19 inh 74* and Measles CPE 14.
